Results: PubChem BioAssay
Active and inactive are the calls of the source. No rule for the calls is given here.

Target: Pantothenate synthetase (Mycobacterium tuberculosis (strain ATCC 25618 / H37Rv)) (UniProt P9WIL5)
Assay: Coupled enzyme confirmation of inhibitors against recombinant Mtb PanC (AID 375);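 also: 0% = full reaction with vehicle and 100% = no enzyme background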
Details: coupled enzyme assay; at 10 µM, stronger effect = higher value

Sequence of Pantothenate synthetase (Mycobacterium tuberculosis (strain ATCC 25618 / H37Rv)) (P9WIL5 whole entry, looked up): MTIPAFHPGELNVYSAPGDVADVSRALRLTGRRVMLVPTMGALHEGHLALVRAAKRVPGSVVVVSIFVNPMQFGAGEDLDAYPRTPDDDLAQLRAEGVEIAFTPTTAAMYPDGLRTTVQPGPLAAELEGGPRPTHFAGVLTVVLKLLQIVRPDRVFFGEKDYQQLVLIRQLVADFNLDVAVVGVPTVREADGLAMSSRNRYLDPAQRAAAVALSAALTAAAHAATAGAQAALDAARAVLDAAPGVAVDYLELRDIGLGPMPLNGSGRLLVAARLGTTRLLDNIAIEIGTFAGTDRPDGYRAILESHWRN

Question: Which inhibition does the source give for `CCC(C)c1ccc(NC(=O)c2cccnc2)cc1` (stereo not given) here?
Answer: 9% (inactive)

Question: For `O=C(Nc1ccc(F)cc1F)NC1CC(=O)N(Cc2ccccc2)C1` (stereo not given), which inhibition is on record?
Answer: 1% (inactive)

Question: `CCOC(=O)c1ccc(NC(=O)Nc2ccn(C)n2)cc1` was tested. Which inhibition did it give?
Answer: 0% (inactive)

Question: Which inhibition does the source give for `CCOC(=O)N1CCC(NC(=O)C2CCCN2C(=O)OCc2ccccc2)CC1` (stereo not given) here?
Answer: 5% (inactive)

Question: For `CCSc1nnc(NC(=O)C2CCCN(S(=O)(=O)c3cnc[nH]3)C2)s1` (stereo not given), which inhibition is on record?
Answer: 7% (inactive)

Question: For `CCn1nc(CC(=O)Nc2nnc(CC(=O)N3CCCCC3)s2)c2ccccc2c1=O`, which inhibition is on record?
Answer: 0% (inactive)

Question: For `c1ccc(Cn2nnc3c(N4CCC5(CC4)OCCO5)ncnc32)cc1`, which inhibition is on record?
Answer: 0% (inactive)

Question: `COc1ccccc1NC(=O)c1oc2ccccc2c1NC(=O)c1cc(OC)c(OC)c(OC)c1` was tested. Which inhibition did it give?
Answer: 0% (inactive)

Question: With `CCCC(=O)N1CC(=O)Nc2ccc(C)cc2C1c1ccc(F)cc1` (stereo not given) as the compound, how does the inhibition read?
Answer: 0% (inactive)

Question: With `CC(C)CC1NC(=O)N(CC(=O)N2CCN(S(=O)(=O)c3ccc(Cl)cc3)CC2)C1=O` (stereo not given) as the compound, how does the inhibition read?
Answer: 0% (inactive)

Question: `Cc1nc(N)c(C#N)c(-c2cccnc2)c1C` was tested. Which inhibition did it give?
Answer: 0% (inactive)

Question: How did the inhibition turn out when `CC1(C)CN=C(N2CCN(c3ncnc4sc5c(c34)CCCC5)CC2)S1` was run?
Answer: 0% (inactive)

Question: How did the inhibition turn out when `O=S(=O)(Nc1cccc2ncccc12)c1cccs1` was run?
Answer: 6% (inactive)

Question: How did the inhibition turn out when `Cc1cc(S(=O)(=O)n2cnc3ccccc32)c(C)cc1Cl` was run?
Answer: 0% (inactive)

Question: For `O=C(Nc1nnc(CCN2CCCCC2)s1)C1CCCCC1`, which inhibition is on record?
Answer: 0% (inactive)

Question: With `CCCn1c(SCC(=O)N2CCCc3ccccc32)nnc1-c1ccccn1` as the compound, how does the inhibition read?
Answer: 3% (inactive)

Question: How did the inhibition turn out when `CN(C)CCCN1C(=O)CSC1c1ccccc1` (stereo not given) was run?
Answer: 0% (inactive)

Question: Which inhibition does the source give for `COC(=O)CSc1nnc(-c2ccc(OC)cc2OC)o1` here?
Answer: 0% (inactive)

Question: Which inhibition does the source give for `CCOC(=O)Cc1csc(NC(=O)CSc2nnc(C3CC3)n2C)n1` here?
Answer: 3% (inactive)

Question: With `CCC1CCCCN1S(=O)(=O)c1ccc(C(=O)Nc2nnc(-c3ccccc3Cl)o2)cc1` (stereo not given) as the compound, how does the inhibition read?
Answer: 4% (inactive)

Question: With `O=C(CCCn1c(=S)[nH]c2cc3c(cc2c1=O)OCO3)N1CCN(c2ccccc2F)CC1` as the compound, how does the inhibition read?
Answer: 0% (inactive)

Question: For `COc1cccc(NC(=O)COC(=O)c2cccnc2)c1`, which inhibition is on record?
Answer: 0% (inactive)

Question: `O=C(C1CCCN1S(=O)(=O)c1cccc2cccnc12)N1CCn2c1nc1ccccc12` (stereo not given) was tested. Which inhibition did it give?
Answer: 6% (inactive)

Question: Which inhibition does the source give for `CC(=O)N1CCc2cc(S(=O)(=O)NC(C(=O)NCc3ccccc3)C(C)C)ccc21` (stereo not given) here?
Answer: 3% (inactive)

Question: Which inhibition does the source give for `CC1=C(C(=O)OC(C)C)C(C2CC=CCC2)NC(=O)N1` (stereo not given) here?
Answer: 6% (inactive)

Question: With `Cc1ccccc1N1C(N)=NC(N)=NC1(C)C` as the compound, how does the inhibition read?
Answer: 0% (inactive)

Question: `CCCn1c(SCC(=O)NCCc2ccccc2)nnc1-c1ccccn1` was tested. Which inhibition did it give?
Answer: 6% (inactive)

Question: With `COCCn1c(=N)c(C(=O)NCCc2ccccc2)cc2c(=O)n3cccc(C)c3nc21` as the compound, how does the inhibition read?
Answer: 3% (inactive)

Question: `O=C(Nc1cccc(Cl)c1)N1CCN(Cc2ccccc2)CC1` was tested. Which inhibition did it give?
Answer: 5% (inactive)

Question: For `CCCCC(c1nnnn1CS(=O)(=O)c1ccc(C)cc1)N1CCN(c2ccccc2)CC1` (stereo not given), which inhibition is on record?
Answer: 0% (inactive)

Question: `O=C1CCCCCN1CSc1nc2ccccc2s1` was tested. Which inhibition did it give?
Answer: 0% (inactive)

Question: How did the inhibition turn out when `CCN(CC)CCOC(=O)c1c(C)oc2ccc(O)cc12` was run?
Answer: 0% (inactive)

Question: With `Cc1nc2ccccc2c2oc(C(=O)NCC3COc4ccccc4O3)cc12` (stereo not given) as the compound, how does the inhibition read?
Answer: 0% (inactive)

Question: How did the inhibition turn out when `Cc1cc(C(=O)COC(=O)CCc2nc3ccccc3s2)c(C)n1C` was run?
Answer: 0% (inactive)

Question: For `COc1ccc(CCN2C(=O)CC(N3CCN(S(=O)(=O)c4ccccc4)CC3)C2=O)cc1` (stereo not given), which inhibition is on record?
Answer: 0% (inactive)

Question: How did the inhibition turn out when `CCN1CCN(CCCNC(=O)c2cc3sccc3n2CC)CC1` was run?
Answer: 0% (inactive)

Question: `Cc1ccc(CSC2=NCCN2C(=O)c2ccco2)cc1` was tested. Which inhibition did it give?
Answer: 0% (inactive)

Question: For `COc1cc(S(=O)(=O)NC2CCCCC2)ccc1Cl`, which inhibition is on record?
Answer: 1% (inactive)

Question: `COCCNC(=O)NC(=O)COC(=O)Cc1ccc2c(c1)OCCO2` was tested. Which inhibition did it give?
Answer: 4% (inactive)

Question: For `COC(=O)CN1C(=O)CC(C)(C)S(=O)c2ccccc21` (stereo not given), which inhibition is on record?
Answer: 0% (inactive)
